# Measured values reported in PubChem BioAssay.
# Activity calls are given as the source filed them. Unless noted, how the calls were made is not given here.
# Key:
# [1] = HepG2 liver cancer cell viability effects, profiling panel, resazurin fluorescence, 24 h, PK04 Diversity Set (AID 1172); conditions: higher = more signal
# [2] = basal S. cerevisiae growth modulation, no modifier, primary screen, OD600, strain BY4716, 24 h, basal condition (AID 1173); conditions: OD600, 24 h, higher = more signal, called active from +8 up or from −8 down
# [3] = MM1S myeloma cell viability, profiling panel, resazurin fluorescence, basal, 24 h, PK04 Diversity Set (AID 1174); conditions: higher = more signal, called active from +8 up or from −8 down;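 further: MM1S multiple myeloma cell line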
# [4] = biological target: Dihydroorotate dehydrogenase (quinone), mitochondrial (Plasmodium falciparum (isolate 3D7)) (UniProt Q08210); assay: PfDHODH enzyme inhibitors, primary screen, biochemical, C-terminal His tag, absorbance 600 nm (AID 1175); conditions: DCIP absorbance 600 nm, higher = more signal, called active from +8 up or from −8 down;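 further: recombinant parasite enzyme with a five histidine tag at its C terminus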
# Sequence of Dihydroorotate dehydrogenase (quinone), mitochondrial (Plasmodium falciparum (isolate 3D7)) (Q08210 whole entry, looked up): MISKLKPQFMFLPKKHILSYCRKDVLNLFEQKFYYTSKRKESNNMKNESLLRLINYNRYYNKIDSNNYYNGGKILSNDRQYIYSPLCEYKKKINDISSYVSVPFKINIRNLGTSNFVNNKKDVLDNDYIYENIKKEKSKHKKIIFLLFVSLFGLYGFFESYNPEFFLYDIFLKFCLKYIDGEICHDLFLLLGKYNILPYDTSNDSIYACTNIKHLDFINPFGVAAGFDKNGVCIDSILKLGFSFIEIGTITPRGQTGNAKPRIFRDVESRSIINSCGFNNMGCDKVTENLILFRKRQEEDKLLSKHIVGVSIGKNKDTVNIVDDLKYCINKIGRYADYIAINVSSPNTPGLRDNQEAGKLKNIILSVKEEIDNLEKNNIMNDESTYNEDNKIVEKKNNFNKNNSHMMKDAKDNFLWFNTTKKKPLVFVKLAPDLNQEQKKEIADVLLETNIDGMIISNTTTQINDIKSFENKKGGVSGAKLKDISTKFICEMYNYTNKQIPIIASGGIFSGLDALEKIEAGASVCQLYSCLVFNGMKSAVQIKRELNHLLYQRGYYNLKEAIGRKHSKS
# [5] = P. aeruginosa biofilm formation inhibitors, primary screen, strain PAO1, LB-PBS medium, absorbance 600 nm (AID 1176); conditions: P. aeruginosa PAO1 growth/biofilm, A600, 12 h; higher = more signal
# [6] = S. cerevisiae RM11-1a growth modifiers, primary screen, strain RM11-1a, OD600, basal, 24 h (AID 1177); conditions: OD600, 24 h, higher = more signal, called active from +8 up or from −8 down;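 further: cultures grown under basal conditions with no added stressor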
# [7] = E. coli acrAB mutant growth effects, primary screen, E. coli filamentation inducers, strain DRC39, OD650, 24 h (AID 1178); conditions: higher = more signal, called active from +8 up or from −8 down;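 further: growth measured as culture turbidity by optical density at 650 nm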
# [8] = E. coli acrAB mutant growth effects, primary screen, E. coli filamentation inducers, strain DRC39, OD650, 48 h (AID 1179);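 further: screen aims at cell division blockers that make cells filament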; conditions: E. coli DRC39 delta-acrAB growth, higher = more signal, called active from +8 up or from −8 down
# [9] = RPMI8226 myeloma cell viability, profiling panel, resazurin fluorescence, basal, 24 h, PK04 Diversity Set (AID 1180); conditions: higher = more signal;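 further: RPMI8826 multiple myeloma cell line at 5000 cells per well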
# [10] = biological target: E3 ubiquitin-protein ligase XIAP (Homo sapiens) (UniProt P98170); assay: XIAP binders, primary screen, biophysical, small-molecule microarray, fluorescence 635 nm (AID 1181); conditions: small-molecule microarray binding, higher = more signal;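 further: score merges 667 nm emission and signal to noise over triplicate slides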
# Sequence of E3 ubiquitin-protein ligase XIAP (Homo sapiens) (P98170 whole entry, looked up): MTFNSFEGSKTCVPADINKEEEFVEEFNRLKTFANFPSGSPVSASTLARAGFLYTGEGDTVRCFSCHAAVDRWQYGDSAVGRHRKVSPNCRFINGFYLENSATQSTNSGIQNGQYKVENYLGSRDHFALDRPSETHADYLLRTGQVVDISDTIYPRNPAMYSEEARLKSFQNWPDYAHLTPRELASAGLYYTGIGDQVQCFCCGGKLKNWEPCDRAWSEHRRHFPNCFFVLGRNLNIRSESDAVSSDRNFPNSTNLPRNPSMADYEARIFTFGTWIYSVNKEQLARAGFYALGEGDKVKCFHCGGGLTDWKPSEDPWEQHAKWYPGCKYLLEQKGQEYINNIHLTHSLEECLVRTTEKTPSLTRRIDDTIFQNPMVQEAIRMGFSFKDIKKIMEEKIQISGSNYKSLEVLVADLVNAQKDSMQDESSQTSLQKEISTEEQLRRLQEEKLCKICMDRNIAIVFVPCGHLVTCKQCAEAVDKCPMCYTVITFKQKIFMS
# [11] = test system: XIP peptide (Xip251-270) binding; assay: small-molecule binders of XIP peptide, primary screen, biochemical, small-molecule microarray, fluorescence 635/667 nm, 0.1 µg/mL protein (AID 1182); conditions: fluorescent protein binding, 635 nm, higher = more signal, called active from +8 up or from −8 down
# XIP peptide (Xip251-270) = assay: small-molecule binders of XIP peptide, primary screen, biochemical, small-molecule microarray, fluorescence 635/667 nm, 0.5 µg/mL protein (AID 1183); conditions: small-molecule microarray binding, fluorescence 635 nm; higher = more signal
# [12] = Plasmodium falciparum growth inhibition, primary screen, strain 3D7, DAPI fluorescence, 100 nL (AID 1184);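 further: parasites grown inside human red blood cells in medium with human serum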; conditions: P. falciparum 3D7 growth, 3 d, higher = more signal
# [13] = biological target: Homeobox protein Hox-A13 (Mus musculus) (UniProt Q62424); assay: inhibitors of HoxA13-DNA binding, primary screen, biochemical, fluorescence polarization, labeled oligonucleotide (AID 1185); conditions: 15 min, higher = more signal, called active from +8 up or from −8 down
# Sequence of Homeobox protein Hox-A13 (Mus musculus) (Q62424 whole entry, looked up): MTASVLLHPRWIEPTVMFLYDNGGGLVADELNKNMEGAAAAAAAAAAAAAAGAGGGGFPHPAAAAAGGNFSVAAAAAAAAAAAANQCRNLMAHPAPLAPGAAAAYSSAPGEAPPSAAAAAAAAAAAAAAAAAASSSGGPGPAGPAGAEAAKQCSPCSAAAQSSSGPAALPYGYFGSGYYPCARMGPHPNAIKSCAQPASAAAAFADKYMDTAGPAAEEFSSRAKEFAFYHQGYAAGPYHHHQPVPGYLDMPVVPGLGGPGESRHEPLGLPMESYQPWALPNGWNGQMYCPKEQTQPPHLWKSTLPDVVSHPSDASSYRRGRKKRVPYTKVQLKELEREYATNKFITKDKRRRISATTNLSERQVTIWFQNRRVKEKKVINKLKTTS
# [14] = inhibitors of hydroxyurea-induced Chk1 phosphorylation, primary screen, imaging, HeLa, phospho-Chk1 antibody, percent positive cells (AID 1186); conditions: hydroxyurea-induced phospho-Chk1 immunofluorescence imaging, higher = more signal
# [15] = inhibitors of hydroxyurea-induced Chk1 phosphorylation, primary screen, imaging, HeLa, phospho-Chk1 nuclear intensity (AID 1187); conditions: hydroxyurea-induced phospho-Chk1 immunofluorescence imaging, higher = more signal
SMILES,z-score [1],z-score [2],z-score [3],composite z-score [4],z-score [5],z-score [6],z-score [7],z-score [8],z-score [9],composite z-score [10],composite z-score [11],composite z-score (XIP peptide (Xip251-270)),z-score [12],z-score [13],z-score [14],z-score [15]
COCCOC(=O)N1C(=O)[C@@]2(c3cc(C#CCCO)ccc31)[C@H](C(=O)N1CCCCCCC1)[C@H]1C(=O)O[C@H](c3ccccc3)[C@H](c3ccccc3)N1[C@@H]2c1ccc(OCCO)cc1,0.902,0.849 (inactive),0.368 (inactive),0.047 (inactive),1.56 (inactive),2.32 (inactive),-0.0574 (inactive),0.215 (inactive),-2.44,1.06,1.29 (inactive),0.666,-1.5,-11 (active),-0.201 (inactive),0.0919 (inactive)
COc1ccc([Si](C)(C)[C@H]2[C@H](CCO)O[C@@]3(C(=O)N(Cc4ccc(N(C=O)c5ccccc5)cc4)c4ccccc43)[C@@H]2C)cc1,-1.57,1.83 (inactive),-3.71 (inactive),0.041 (inactive),2.06 (inactive),4.71 (inactive),0.216 (inactive),-0.495 (inactive),-2.77,-0.163,0.381 (inactive),0.282,-1.93,-0.824 (inactive),1.27 (inactive),-0.123 (inactive)
COC(=O)[C@@]1(Cc2ccc(F)cc2)[C@H]2c3cc(C(=O)N(C)C)n(Cc4ccccc4)c3C[C@H]2CN1C(=O)c1ccccc1,-1.49,1.98 (inactive),-0.946 (inactive),0.151 (inactive),0.976 (inactive),1.61 (inactive),-0.342 (inactive),0.232 (inactive),-2.86,-0.2,0.578 (inactive),0.766,-1.41,-3.11 (inactive),1.33 (inactive),1.2 (inactive)
C=C[C@H](C)[C@@H](OC(=O)Nc1ccc(OC)cc1)c1ccc(O)c2ccccc12,-1.31,-18.2 (active),-4.56 (inactive),-2.51 (inactive),0.802 (inactive),-21.8 (active),1.42 (inactive),0.525 (inactive),-2.9,-0.196,0.863 (inactive),0.251,0.0221,-4.35 (inactive),-0.025 (inactive),0.099 (inactive)
COc1cc2c(cc1O)C(c1cccs1)N(C)CC2 (stereo not drawn),-0.493,1.11 (inactive),-1.55 (inactive),-8.08 (active),0.282 (inactive),-0.225 (inactive),0.34 (inactive),0.597 (inactive),-0.468,0.0682,-0.721 (inactive),0.594,-1.12,-3.91 (inactive),-0.428 (inactive),-0.628 (inactive)
C=CC[C@@]12N=C(c3ccc(OCCCO)cc3)O[C@@H]1c1ccccc1N(C)C2=O,-0.0241,-0.926 (inactive),-2.53 (inactive),0.579 (inactive),0.0684 (inactive),1.46 (inactive),0.817 (inactive),1.18 (inactive),-0.912,0.368,0.535 (inactive),0.759,-1.9,-4.57 (inactive),0.221 (inactive),0.444 (inactive)
C=C[C@@H](COC(=O)OC(C)(C)C)N(Cc1ccc(OC)cc1)S(=O)(=O)c1ccc(Br)cc1,0.163,0.119 (inactive),0.67 (inactive),-0.316 (inactive),-0.177 (inactive),0.378 (inactive),-0.807 (inactive),-0.667 (inactive),-0.918,0.1,0.323 (inactive),0.219,0.605,-0.981 (inactive),0.344 (inactive),0.447 (inactive)
NC(=O)NCC#Cc1ccc2c(c1)[C@]1(C(=O)N2)[C@H](C(N)=O)[C@H]2C(=O)O[C@H](c3ccccc3)[C@H](c3ccccc3)N2[C@@H]1c1ccc(O)cc1,0.584,-0.911 (inactive),0.204 (inactive),-0.405 (inactive),-0.212 (inactive),-0.732 (inactive),0.0883 (inactive),-0.612 (inactive),-0.0275,0.156,1.49 (inactive),0.109,-0.19,-5.36 (inactive),0.0619 (inactive),0.044 (inactive)
